Compound activity from PubChem BioAssay.
CYP2C19 act: increases human CYP2C19 enzyme activity; recombinant CYP2C19, luciferin-H EGE luminescence; hits give high values; 0 = fully inhibited enzyme, 1 = untreated enzyme; activation factor at 5 µM; 96,000 tested, under 10 active;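 active means activation factor of at least 2 at 5 µM in the primary screen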;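 further: 0 = wells with 2.5 mM tranylcypromine and 1 = vehicle-only wells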
Target sequence (P33261 whole entry, looked up): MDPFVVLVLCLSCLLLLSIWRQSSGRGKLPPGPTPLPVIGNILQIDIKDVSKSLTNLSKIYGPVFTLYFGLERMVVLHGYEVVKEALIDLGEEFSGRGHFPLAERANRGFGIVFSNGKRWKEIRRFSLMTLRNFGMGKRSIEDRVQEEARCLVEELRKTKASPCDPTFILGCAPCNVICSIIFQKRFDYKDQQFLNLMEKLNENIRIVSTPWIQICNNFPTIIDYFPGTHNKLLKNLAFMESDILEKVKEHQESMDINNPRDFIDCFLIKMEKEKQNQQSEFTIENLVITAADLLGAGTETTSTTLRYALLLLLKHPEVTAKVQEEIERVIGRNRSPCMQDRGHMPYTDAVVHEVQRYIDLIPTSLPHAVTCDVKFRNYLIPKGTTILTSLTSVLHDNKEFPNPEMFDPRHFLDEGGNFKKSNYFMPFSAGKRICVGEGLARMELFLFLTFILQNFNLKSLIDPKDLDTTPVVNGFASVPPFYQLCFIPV
Measles CPE: protection of cells from measles virus; actives 1.5% (n = 140,000); AID 841; protection (pct of control), % at 4 µM; Measles virus-infected cells, CPE protection, absorbance; in the data active means protection mostly above about 24%, no sharp cut-off; inactive means mostly below about 26%
CYP2C9 activ: increases human cytochrome P450 2C9 activity; activation factor at 5 µM; recombinant CYP2C9, luciferin-H conversion, luminescence; hits give high values; factor 1 = untreated enzyme, 0 = blocked; actives 1.4% (n = 96,000); P11712; AID 1024;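 active means activation factor of 2 or more for CYP2C9 at a 5 µM dose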;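 further: 0 = sulfaphenazole-blocked wells and 1 = vehicle-only wells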
CYP2C9 inh: human CYP2C9 inhibition; P11712; CYP2C9 Supersomes, luciferin-H conversion, luminescence; inhibition, % at 5 µM; actives 20% (n = 96,000);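 active means blocking of liver enzyme CYP2C9 beyond about 50% at 5 µM, limit read from the data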
CYP2C19 inhib: human CYP2C19 inhibition. inhibition, % at 5 µM. actives 21% (n = 96,000). CYP2C19 Supersomes, luciferin-H EGE luminescence, 30 min;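 active means CYP2C19 inhibition above a set limit at 5 µM in the primary screen, cut at about 50% in these data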;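 further: plate controls were negative control wells for no effect and 2.5 mM tranylcypromine positive control for full effect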
* = called active by the depositor; . = no result given. A selection: hits, their analogues and other compounds. The true share with any hit is near 22%.

SMILES	CYP2C19 act	Measles CPE	CYP2C9 activ	CYP2C9 inh	CYP2C19 inhib
CCOC(=O)CCn1c(CC(=O)OCC)nc2ccccc21	0.9	14.0	0.9	5.0	12.1
Cc1cc(Cl)c(S(=O)(=O)NCC2CCCO2)cc1OCC(=O)NC1CCCCC1 (configuration not stated)	0.8	24.2	0.8	19.5	21.6
COc1cc2c(=O)n(Cc3ccco3)c(=O)n(CC(=O)c3cccc(Br)c3)c2cc1OC	0.8	1.9	0.7	34.0	20.5
COc1cc(C(=O)O/N=C(\N)c2ccncc2)cc(OC)c1OC	0.3	1.3	0.1	88.6*	72.4*
CCCC1(C)Nc2ccccc2-c2nc3ccccc3n21 (configuration not stated)	0.4	7.6	0.4	58.9*	64.3*
O=C(N/N=C/c1ccco1)Nc1ccccc1	.	11.6	.	.	.
CCn1c(CCC(=O)Nc2nc3c(s2)CCCC3)nc2cc(S(=O)(=O)N(C)C)ccc21	0.2	28.8	0.1	90.7*	75.3*
Cc1cc(C)n(C(=O)c2ccc(C)c(S(=O)(=O)N3CCCC3)c2)n1	0.3	19.7	0.5	54.7*	73.2*
O=C(NC(CC(=O)N1CCN(c2ccc([N+](=O)[O-])cc2)CC1)c1ccccc1)c1ccccc1Cl (configuration not stated)	.	7.0	.	.	.
C=CCn1c(SC(C)C(=O)NCCC2=CCCCC2)nc2ccccc2c1=O (configuration not stated)	0.5	18.0	0.4	56.0*	46.9
Cc1cc2c(c(=O)n1CCN(C)C)C(c1ccncc1)C(C#N)=C(N)O2 (configuration not stated)	1.1	27.1	1.1	-14.5	-11.8
Cc1ccc2[nH]c3c(c2c1)CN(C(=O)CN1c2ccc(F)cc2CCC1C)CC3 (configuration not stated)	0.7	2.4	0.5	46.3	28.8
CCOC(=O)c1ccc(N=Cc2nc(-c3ccccc3)oc2OC(C)=O)cc1	0.7	4.4	0.5	50.1*	31.8
COc1ccc(CNC(=O)C2CCN(S(=O)(=O)c3cc(OC)ccc3OC)CC2)cc1	0.4	7.1	1.9	-86.8	64.9*
COc1cc(OC)cc(-c2cc3nc4c(c(N5CCN(c6ncccn6)CC5)n3n2)CCCC4)c1	0	19.9	0.1	93.7*	95.1*
CC(C)(C)C1=CC(=O)C(N2CCOCC2)=CC1=O	.	4.0	.	.	.
CCN(CC)S(=O)(=O)c1ccc(N2CCCC2)c(NS(=O)(=O)c2ccc(F)cc2)c1	.	39.6	.	.	.
CCOc1ccc(CCNC(=O)C2CCCN(c3nn4c(=O)cc(C)nc4s3)C2)cc1 (configuration not stated)	0.8	5.7	0.4	63.0*	21.7
Cn1c(COc2ccc(Br)cc2)nnc1SC1CCc2ccccc2C1=O (configuration not stated)	.	20.9	.	.	.
CS(=O)(=O)N1CCc2cc(S(=O)(=O)Nc3ccc4c(c3)OCCO4)ccc21	0	9.8	0.5	46.8	98.6*
Cc1cc(-c2nc3c4c5c(sc4[nH]c(=O)n3n2)CCC5)c(C)o1	1.1	12.3	0.5	50.7*	-11.7
Cc1noc(C)c1COC(=O)[C@H](C)NS(=O)(=O)c1ccc(Cl)c(Cl)c1	0	11.1	0.4	61.5*	97.9*
CC(NS(=O)(=O)c1ccc2c(c1)OCCCO2)C(=O)O (configuration not stated)	.	11.4	.	.	.
c1ccc(-c2nnc(CSc3nnc(-c4ccncc4)n3Cc3ccco3)o2)cc1	0.3	3.8	0.3	70.6*	67.1*
COC(=O)C(=Cc1ccc(OCc2ccc([N+](=O)[O-])cc2)c(OC)c1)C(=O)OC	0.8	11.0	1	4.3	23.0
SMILES	CYP2C19 act	Measles CPE	CYP2C9 activ	CYP2C9 inh	CYP2C19 inhib
CCCn1c(C)cc(C(=O)COC(=O)c2cc(S(=O)(=O)NCC(C)C)c(Cl)cc2Cl)c1C	0.3	9.2	0.6	39.4	66.2*
O=C(CSc1nnc(-c2cccs2)o1)N1CCCc2ccccc21	0.2	7.3	0.7	32.5	76.8*
O=C(Nc1cccc(Cl)c1Cl)c1ccncc1	0.1	3.0	0.3	68.6*	89.8*
Cc1cc(C2=CC(C)(c3cc(C)oc3C)Nc3nc(C(F)(F)F)nn32)c(C)o1 (configuration not stated)	0.6	17.2	0.1	87.3*	41.4
CC(C)NC(=S)N/N=C1\CCCCC1C1CCCCC1 (configuration not stated)	0.4	4.6	0.2	80.5*	62.9*
CC(C)CCNC(=O)CN(C)S(=O)(=O)c1cccc2nsnc12	0.7	7.7	0.5	50.2*	25.4
COc1ccc(C2C=C(c3ccccc3)Nc3nc(NC(C)=O)nn32)cc1 (configuration not stated)	1.1	9.9	1.1	-5.9	-11.2
CCN(c1ccccc1)S(=O)(=O)c1ccc(Cl)c(NC(=O)CSc2nncn2C)c1	.	25.1	.	.	.
O=C(CNCC1CCCO1)Nc1ccccc1N1CCOCC1 (configuration not stated)	1	6.0	0.9	13.9	-4.1
O=C(Nc1ccc(Cl)c(Cl)c1)N(CCCN1CCOCC1)Cc1cccs1	0.1	0.6	0.2	84.3*	88.7*
CCCC(=O)N(c1ccc(OCC)cc1)C1C=CS(=O)(=O)C1 (configuration not stated)	0.4	4.0	0.5	46.5	63.2*
CC(C)C(=O)N1CCN(c2ccccc2NC(=O)c2cccc(Cl)c2)CC1	0.8	26.4	0.7	30.4	22.4
Nc1cc(Cl)nc(N/N=C/c2c(O)ccc3ccccc23)n1	.	15.6	.	.	.
CC1(C)CC(=O)C(C=NCc2ccc3c(c2)OCO3)=C(O)C1	0.9	9.7	0.9	5.8	12.1
O=C(CSCCc1ccccn1)Nc1ccc(Br)cn1	0.9	1.6	0.8	21.0	9.6
N/C(CC(=O)Nc1ccc(F)cc1)=N\O	.	12.1	.	.	.
CCN1CCc2c(sc3c2c(NCc2ccco2)nc2nnnn23)C1	0.6	35.4*	0.5	52.7*	41.8
COc1ccc(C(c2nnnn2Cc2cccs2)N2CCN(c3ccccc3F)CC2)cc1 (configuration not stated)	0.1	17.9	0.1	90.2*	92.0*
COc1ccc(-c2nc(-c3cccs3)c(-c3cccs3)[nH]2)cc1O	0.1	5.6	0	96.1*	87.5*
N#Cc1ccccc1Sc1ccccc1C(=O)OCC(=O)N1CCN(C(=O)c2ccco2)CC1	0.7	1.4	0.2	76.9*	25.2
CCOc1cccc(-c2nnc3sc(-c4cccs4)nn23)c1	0.4	6.3	0.4	58.5*	60.2*
Cc1ccc2cc(CN(CC3CCCO3)S(=O)(=O)c3cccc4nsnc34)c(=O)[nH]c2c1 (configuration not stated)	0.4	1.8	0	99.7*	57.2*
Cc1ccc(-n2c(Cn3cnc4ccccc43)nnc2SCC(=O)O)cc1	.	4.4	.	.	.
COc1ccc(/C=C/C(=O)c2ccc3c(c2)OCO3)c(OC)c1	.	10.1	.	.	.
CC1Cc2ccccc2N1S(=O)(=O)c1cccc(C(=O)c2nccn2C)c1 (configuration not stated)	0.6	24.6	0.6	44.4	36.2
O=C(CSc1nccc(=O)[nH]1)N1CCc2ccccc2C1	0.9	6.0	0.8	16.6	11.6
C/C(=N\NC(=O)C(N)=O)c1ccc(Br)cc1	.	1.4	.	.	.
C/C(=N\NC(=O)COc1cccc(Cl)c1)c1ccc2c(c1)OCCO2	.	5.3	.	.	.
O=C(NCCC1=CCCCC1)C(c1ccccc1)c1ccccc1	0.9	18.4	0.8	23.9	10.7
